The AC50 is the concentration at which the activity in the assay is half-maximal.

Inconclusive results are not listed. The source made the active and inactive calls. Rule for the calls: active = hit-call score of the fitted dose curve at least 0.9, where 1 is the maximum; inconclusive = response in the unintended direction; inactive = score below 0.9.

In this assay the target is human Retinoic Acid Receptor gamma (RARg), RARG (gene 5916) (UniProt P13631). In words: ATG_RARg_TRANS: Attagene TRANS-FACTORIAL HepG2 Assay for human Retinoic Acid Receptor gamma (RARg) (AID 2283009).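 For AC50: AC50 is for reporter induction above DMSO meaning RARg activation.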 The procedure: ATG_TRANS is a cell-based, multiplexed-readout assay that uses HepG2, a human liver cell line, with measurements taken at 24 hours after chemical dosing in a 24-well plate.ATG_RARg_TRANS is one of 30 assay component(s) measured or calculated from the ATG_TRANS assay. It is designed to make measurements of mRNA induction, a form of inducible reporter, as detected with fluorescence intensity signals by Reverse transcription polymerase chain reaction (RT-PCR) and Capillary electrophoresis technology.Data from the assay component ATG_RARg_TRANS was analyzed into 1 assay endpoint. This assay endpoint, ATG_RARg_TRANS, was analyzed in the positive analysis fitting direction relative to DMSO as the negative control and baseline of activity. Using a type of inducible reporter, measures of mRNA for gain-of-signal activity can be used to understand the reporter gene at the transcription factor-level as they relate to the gene RARG. Furthermore, this assay endpoint can be referred to as a primary readout, because this assay has produced multiple assay endpoints where this one serves a reporter gene function. To generalize the intended target to other relatable targets, this assay endpoint is annotated to the nuclear receptor intended target family, where the subfamily is non-steroidal.
Chain of human Retinoic Acid Receptor gamma (RARg), RARG (gene 5916) (P13631 whole entry, looked up): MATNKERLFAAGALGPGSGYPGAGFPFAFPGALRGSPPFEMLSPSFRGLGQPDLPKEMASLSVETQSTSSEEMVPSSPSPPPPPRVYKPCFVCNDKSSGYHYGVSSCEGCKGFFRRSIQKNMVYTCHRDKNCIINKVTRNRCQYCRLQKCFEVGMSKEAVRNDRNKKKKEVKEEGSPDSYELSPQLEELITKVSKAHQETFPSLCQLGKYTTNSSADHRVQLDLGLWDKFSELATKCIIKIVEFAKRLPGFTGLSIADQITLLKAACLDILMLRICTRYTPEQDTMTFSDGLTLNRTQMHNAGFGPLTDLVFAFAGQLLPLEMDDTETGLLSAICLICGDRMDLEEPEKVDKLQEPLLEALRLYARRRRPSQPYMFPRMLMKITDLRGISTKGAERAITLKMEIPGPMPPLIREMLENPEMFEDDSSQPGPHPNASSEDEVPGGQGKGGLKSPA
Human liver HepG2 cells are transiently transfected with multiple reporter transcription units (MRTUs) in 6-well plates using FuGene 6 reagent (Roche; 3 ml FuGene/1 mg DNA). The MRTU constructs are regulated by a cis-regulating element (promoter). […] A major difference between the CIS and TRANS system is that in CIS activities of endogenous TFs are measured, whereas the TRANS assay evaluates changes in activities of exogenous, chimeric NR-Gal4 proteins. […] At the end of 24 hour incubation, total RNA was isolated using TriZol reagent (Invitrogen). The isolated RNA is then reverse-transcribed using oligo(dT) primer and Mo-MLV reverse transcriptase (Invitrogen) with DNAse I (Ambion) treatment for 30 min. The one-tenth of the produced cDNA was amplified by PCR using Taq DNA polymerase (Invitrogen) and two reporter sequence-specific primers. The PCR products were fluorescently labeled by primer extension with 6-arboxyfluorescein (6-FAM) 5'-labeled reporter sequence-specific primer (2 min at 95 C, 20 s at 68 C and 10 min at 72 C) and these products were digested with 5U of HpaI (New England Biolabs) for 2h at 37 C. […] The raw capillary electrophoresis data was processed using Attagraph software (Attagene).
With `Cc1cccc(C)c1O`, the call was inactive.

On to `CN1CCCC1=O`, for which the outcome was inactive.

In the case of `CNCc1cc(F)ccc1Oc1ccc(Cl)c(Cl)c1`, the compound was called inactive.

As to `CCCCCCC(=O)OCC`, the compound was called inactive.

For `COCCOC[C@H](CC1(C(=O)NC2CCC(C(=O)O)CC2)CCCC1)C(=O)Oc1ccc2c(c1)CCC2` (stereo not given in full), the outcome was inactive.

For the compound `COc1cccc2c1C(=O)c1c(O)c3c(c(O)c1C2=O)C[C@@](O)(C(=O)CO)C[C@@H]3O[C@H]1C[C@H](N)[C@H](O)[C@H](C)O1`, the compound was called inactive.

On to `Cc1oc(-c2ccccc2)nc1CCOc1cccc2c1ccn2CCC(=O)O`, for which the call was inactive.

For the compound `CCNc1cccc(C)c1`, the compound was classed as inactive.

As for `Oc1ccc2c(c1)OC[C@@H](N1CCC(O)(c3ccc(F)cc3)CC1)[C@H]2O`, the outcome was inactive.

Regarding `CC(=O)OCCOCCOCCOC(C)=O`, the result was inactive.

On to `OC[C@@H](O)[C@@H](O)[C@H](O)[C@H](O)CO`, for which the compound was classed as inactive.

For the compound `CC=Cc1ccc(O)c(OC)c1`, the compound was called inactive.

Consider `CC(C)(C)c1cc(O)c(C(C)(C)C)cc1O`, for which the compound was classed as inactive.

Turning to `CC(=O)Oc1ccccc1C(=O)O`, the result was inactive.

With `COc1ccc(C)cc1N`, the outcome was inactive.

Turning to `COc1ccc(S(=O)(=O)N2C(=O)[C@@](c3ccccc3OC)(N3C[C@H](O)C[C@H]3C(=O)N(C)C)c3cc(Cl)ccc32)c(OC)c1`, the call was inactive.

For the compound `c1cc(-c2ccncc2)ccn1`, the call was inactive.

With `Nc1ccccc1N`, the compound was classed as inactive.

Turning to `Nc1nc(N)c2nc(CNc3ccc(C(=O)N[C@@H](CCC(=O)O)C(=O)O)cc3)cnc2n1`, the outcome was inactive.

On to `Clc1cc(Cl)c(Cl)cc1Cl`, for which the compound was classed as inactive.

`CCCCCCCCCCO`: the outcome was inactive.

`CCCCCCCCCCCCCCCC`: the outcome was inactive.

Turning to `Cc1ccc(C(C)C)c(O)c1`, the result was inactive.

For `CC1=C(/C=C/C(C)=C/C=C/C(C)=C/CO)C(C)(C)CCC1`, the AC50 was 0.117 µM (active).

Consider `C=CCOC(=O)c1ccccc1C(=O)OCC=C`, for which the result was inactive.

For the compound `CCOC(=O)CCC(=O)OCC`, the outcome was inactive.

Turning to `Cc1ccc(C)c(C)c1`, the outcome was inactive.

For `C1CCC(SSC2CCCCC2)CC1`, the result was inactive.

On to `CCCCCCCCCCCCCCCCCC(=O)O`, for which the result was inactive.

As to `Cc1cccc([N+](=O)[O-])c1C`, the result was inactive.

For `CCCCCC(=O)O`, the compound was called inactive.

As for `NCCO`, the compound was classed as inactive.

For `CCCCCCCCCCC`, the call was inactive.

For the compound `Cc1ccc(C)c(O)c1C`, the compound was called inactive.

Take `Cc1nc(C)nc(N2C[C@@H](C)N(c3ccnc([C@@H](C)O)n3)[C@@H](C)C2)n1`: the compound was called inactive.

As to `Oc1ccc2ccccc2c1N=Nc1ccccc1`, the compound was called inactive.

With `O=c1c(O)c(-c2ccc(O)c(O)c2)oc2cc(O)cc(O)c12`, the result was inactive.

For the compound `FC(F)(F)C(F)(F)C(F)(F)C(F)(F)C(F)(F)C(F)(F)CCI`, the compound was called inactive.

With `COc1cc(/C=C/C(=O)CC(=O)/C=C/c2ccc(O)c(OC)c2)ccc1O`, the result was inactive.

`CCCCC(CC)COC(=O)CC(C(=O)OCC(CC)CCCC)S(=O)(=O)O` (stereo not given): the outcome was inactive.

The values are drawn from PubChem BioAssay (EPA / NIEHS).
